Assay [1] addresses Vitamin D3 receptor (Homo sapiens) (UniProt P11473). Kind of assay: qHTS assay for small molecule antagonists of vitamin D receptor signaling (AID 588541; calls by dose curve;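 note: receptor activated by calcitriol during compound treatment; series mostly up to about 77 µM; % is set by controls: 0 for no effect and ±100 for the full control effect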). A digest of the protocol:
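VDR-UAS-bla HEK293T cells in 2% charcoal-stripped FBS were stimulated with 1-alpha,25-dihydroxyvitamin D3 (3 nM final) plus compound for 16 h at 37 C. The beta-lactamase CCF4 readout was normalized to 50 nM agonist and DMSO, and Hill fits gave IC50.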
(qHTS replaces the single test concentration by a dilution series.)

Assay [2] has the same target. Briefly: qHTS assay for small molecule agonists of vitamin D receptor signaling (AID 588543; calls by dose curve;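 note: 0% = DMSO basal and 100% = reference agonist control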). A digest of the protocol: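 qHTS in agonist mode: compound titrations stimulate a VDR-driven β-lactamase reporter in HEK293T cells over 16 h at 37 °C. Response normalized to 50 nM 1α,25-dihydroxyvitamin D3 = 100%, DMSO = 0%; Hill fitting gives EC50 and maximal response.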
The target in assay [3] is Thyroid hormone receptor beta (Homo sapiens) (UniProt P10828). Briefly: qHTS assay for small molecule agonists of thyroid hormone receptor beta signaling (AID 588545; calls by dose curve). A digest of the protocol: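 In this cell-based screen, titrated compounds act on HEK 293 cells held in medium with 2% charcoal/dextran FBS, NEAA and pyruvate for 18 hrs at 37 C. Responses are expressed relative to T3 (10 nM) as 100% and basal DMSO as 0%.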

Assay [4] in a line: qHTS assay for small molecule antagonists of retinoid X receptor alpha signaling (AID 588546; active = well fitted inhibition curve with a large enough effect in the signal ratio, with a control signal flat, not every such curve was filed as active; the % refers to the signal ratio;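 note: cells stimulated with 9-cis-retinoic acid as agonist; % is set by controls: 0 for no effect and ±100 for the full control effect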). To be noted: HEK293T RXRa-UAS-bla, beta-lactamase ratio, antagonist mode; measured here: W530 green channel, cytotoxicity proxy. The procedure, abridged: (§1)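 Beta-lactamase reporter inhibition, read as CCF4 fluorescence ratio (ex 405, em 460/530 nm) after 2 h at RT. HEK293T UAS-bla cells, 2500/well, were stimulated with 9-cis-RA at 500 or 100 nM final alongside test compound for 18 h at 37 C.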

For assay [5], the target named is Retinoic acid receptor RXR-alpha (Homo sapiens) (UniProt P19793). Described as above. The note with it: HEK293T RXRa-UAS-bla, beta-lactamase ratio, antagonist mode. A digest of the protocol:
as §1

Assay [6] addresses Thyroid hormone receptor beta (Homo sapiens) (UniProt P10828). Briefly: qHTS assay for small molecule antagonists of thyroid hormone receptor beta signaling (AID 588547; active = well fitted inhibition curve with a large enough effect in the signal ratio, with a control signal flat, not every such curve was filed as active; the % refers to the signal ratio;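 note: cells stimulated with 0.4 nM T3 agonist during compound exposure; series mostly up to about 77 µM; % is set by controls: 0 for no effect and ±100 for the full control effect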). To be noted: TR-UAS-bla HEK293, beta-lactamase ratio, antagonist mode, 18 h. The procedure, abridged:
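TR-UAS-bla GripTite HEK293 cells in 2% charcoal/dextran FBS medium; compounds 0.59 nM to 92 uM with T3 at 0.4nM final, 18 h at 37 C. Beta-lactamase read by CCF4 fluorescence (460/530 nm); Hill fits gave IC50 and efficacy.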

For assay [7], the target named is Voltage-gated inwardly rectifying potassium channel KCNH2 (Homo sapiens) (UniProt Q12809). Kind of assay: qHTS Assay for Small Molecule Inhibitors of the Human hERG Channel Activity (AID 588834).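 Note: top concentration of the series differs between compounds; % is set by controls: 0 for no effect and ±100 for the full control effect; lower thallium flux fluorescence means stronger hERG block; nearly all actives have a fitted effect of over 50% in size.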 The procedure, abridged:
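Measured: FluxOR fluorescence after thallium stimulation in U2OS cells transduced with hERG by baculovirus. Compounds pre-incubated around 10 min; medium Opti-MEM with 2% FCS. AC50 from Hill equation.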

The nature of assay [8]: qHTS assay for small molecule agonists of the antioxidant response element (ARE) signaling pathway (AID 651741; active = well fitted activation curve with a large enough effect in the signal ratio; the % refers to the signal ratio; note: potency is the fitted concentration of half-maximal effect). A digest of the protocol: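 CellSensor ARE-bla HepG2 cells (2,000/well) carrying ARE-driven beta-lactamase, exposed 16 h at 37 C. LiveBLAzer B/G FRET substrate added for 2 h at room temperature; fluorescence intensity read.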
The nature of assay [9]: qHTS assay for small molecule activators of the p53 signaling pathway (AID 651743; active = well fitted activation curve with a large enough effect in the signal ratio, not every such curve was filed as active; the % refers to the signal ratio; note: series mostly up to about 92 µM; % of control where 0% means no effect). The note with it: HCT-116 p53RE-bla, beta-lactamase FRET ratio, 16 h; stronger effect = higher value. A digest of the protocol:
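p53RE-bla HCT-116 cells carrying a beta-lactamase reporter under p53 response elements were exposed to compounds for 16 hours at 37 C. Reporter activity read as fluorescence after 2 hours at room temperature with LiveBLAzer B/G FRET substrate.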

The nature of assay [10]: qHTS assay for small molecule activators of the nuclear factor-kappa B (NF-kB) signaling pathway (AID 651749; active = well fitted activation curve with a large enough effect in the signal ratio; the % refers to the signal ratio; note: series mostly up to about 77 µM; % of control where 0% means no effect). The note with it: NF-kB-bla ME-180 cells, beta-lactamase FRET ratio, 16 h; stronger effect = higher value. The procedure, abridged:
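NF-kB-bla ME-180 cells carrying a beta-lactamase reporter under an NF-kB response element, 2,000 cells/well, exposed to compound for 16 hr at 37C; FRET-based beta-lactamase fluorescence read-out of pathway activation.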

A short description of assay [11]: qHTS assay for environmental chemicals that activate the Aryl hydrocarbon Receptor (AhR) signaling pathway (AID 651777). Note: % of control where 0% means no effect; nearly all actives have a fitted effect of over 15% in size. The note with it: 1A2-DRE human hepatoma cells, luciferase, 24 h; stronger effect = higher value. The procedure, abridged:
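Luminescence (One-Glo, 30 min, room temperature) reports AhR-driven luciferase in stably transfected human hepatoma cells bearing DRE and CYP1A2 promoter. Cells (1,200/well) were treated with compound for 24 hr at 37 C in qHTS format.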

The target of assay [12] is Peroxisome proliferator-activated receptor alpha (Homo sapiens) (UniProt Q07869). Briefly: qHTS assay for small molecule agonists of the peroxisome proliferator-activated receptor alpha (PPARalpha) signaling pathway (AID 651778). Note: % of control where 0% means no effect. The note with it: PathHunter PPARalpha complementation, chemiluminescence, 6 h; stronger effect = higher value. A digest of the protocol: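 Enzyme-fragment complementation assay in which ligand-bound PPARalpha translocates and forms an active enzyme that generates chemiluminescence. Cells were plated overnight, exposed to compound for 6 hr at 37 C, and then given detection reagent for 60 min at room temperature.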

The target of assay [13] is Nuclear receptor ROR-gamma (Homo sapiens) (UniProt P51449). Briefly: qHTS assay for small molecule antagonists of the retinoid-related orphan receptor gamma (ROR-gamma) signaling pathway (AID 651802).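 Note: luciferase reporter luminescence driven by ROR response element; series mostly up to about 92 µM; % is set by controls: 0 for no effect and ±100 for the full control effect; nearly all actives have a fitted effect of over 60% in size.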 The procedure, abridged:
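CHO cells with TET-inducible ROR-gamma and RORE-luciferase reporter, dosed then doxycycline-induced. After 16 h at 37C, One-Glo luminescence read; decreased signal indicates antagonism.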

A short description of assay [14]: qHTS assay for small molecule agonists of the antioxidant response element (ARE) signaling pathway measured by Nrf2-dependant transcriptional activity (AID 720636; active = well fitted curve in the direction sought with a large enough effect in the repeat runs; an effect the other way counts as inactive or inconclusive; note: % of control where 0% means no effect). A digest of the protocol: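 Nrf2-dependent transcription read as ONE-Glo luciferase signal from ARE-luc HepG2 reporter cells after 16 hr compound treatment at 37 C, 5% CO2, in assay medium with 1% dialyzed FBS.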

Assay [15] in a line: qHTS assay for small molecule antagonists of the retinoid-related orphan receptor gamma (ROR-gamma) signaling pathway - cell viability counter screen (AID 720652; active = well fitted curve in the direction sought with a large enough effect in the repeat runs; an effect the other way counts as inactive or inconclusive;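 note: series mostly up to about 92 µM; compound exposure lasted 16 hr before ATP read; % is set by controls: 0 for no effect and ±100 for the full control effect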). A digest of the protocol: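 CHO cells carrying TET-inducible ROR and RORE-luciferase reporter, plated 5 hr, then dosed with compound plus doxycycline. After 16 hr at 37 C, viability read as intracellular ATP by CellTiter-Glo luminescence.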

Assay [16] in a line: qHTS assay for small molecule agonists of the antioxidant response element (ARE) signaling pathway measured by Nrf2-dependant transcriptional activity - cell viability counter screen (AID 720653; active = well fitted curve in the direction sought with a large enough effect in the repeat runs; an effect the other way counts as inactive or inconclusive; note: % is set by controls: 0 for no effect and ±100 for the full control effect). The note with it: ARE-bla HepG2 viability, CellTiter-Glo ATP luminescence, 16 h; stronger effect = lower value. A digest of the protocol: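 ARE-bla HepG2 cells treated with compounds for 16 h at 37C; this counter screen measures viability as intracellular ATP by CellTiter-Glo luminescence after 30 min at room temperature.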

Assay [17] in a line: qHTS assay for cell viability of HEK293 cells (AID 743288). Note: % is set by controls: 0 for no effect and ±100 for the full control effect; nearly all actives have a fitted effect of over 50% in size. The note with it: ATP luminescence (CellTiter-Glo), 18 h, stronger effect = lower value. The procedure, abridged: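 The Tox21 protocol used parental HEK293 cells treated for 18 h at 37 C with compounds delivered by pintool; ATP-coupled luminescence after 30 min at room temperature gave viability.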
A short description of assay [18]: qHTS assay for cell viability of the p53RE-bla HCT-116 cell line (AID 743292). Note: % is set by controls: 0 for no effect and ±100 for the full control effect; nearly all actives have a fitted effect of over 55% in size. The procedure, abridged:
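ATP-based luminescent viability (CellTiter-Glo, 30 min RT) after 16 h compound treatment at 37 C of p53RE-bla HCT-116 cells, seeded at 4,000 cells/well and rested 5 h before dosing.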

A short description of assay [19]: Primary qHTS for inhibitors of nuclear receptor binding SET domain protein 2 (NSD2) in an RCH-ACV wild type WT cells (2C) (AID 1645877). Note: potency is the fitted concentration of half-maximal effect; nearly all actives have a fitted effect of over 70% in size.
For assay [20], the target named is Glutathione peroxidase 1 (Homo sapiens) (UniProt P07203). Kind of assay: Primary qHTS Assay for Inhibitors of Recombinant Selenoprotein Glutathione Peroxidase 1 (GPX1) (AID 1845191). Note: % is set by controls: 0 for no effect and ±100 for the full control effect; nearly all actives have a fitted effect of over 65% in size. A digest of the protocol:
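GR-coupled assay: compounds preincubated 30 min at room temperature with GPX1, then reaction started with CHP; final 10 nM GPX1, 1 mM GSH, 0.5 mM CHP, 0.5 mM NADPH, 100 nM GR, 0.01% BSA, pH 7.5 Tris buffer. NADPH fluorescence (340/450 nm) read at 0 and 15 min.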

Structures are written as SMILES. Values joined by “and” are separate entries in the source; they are usually repeats but may differ in a detail not shown here. Equal entries are not always repeated. Records with an inconclusive call do not appear. Active and inactive are the calls of the source. Unless noted, calls come from the whole dose curve; as a rule, active = well fitted curve in the direction sought with a large enough effect; inconclusive = small, poorly fitted or top-dose-only effect, or another doubt; inactive = no such curve, though single readings can be large; an effect the other way counts as inactive or inconclusive.

Chain of Thyroid hormone receptor beta (Homo sapiens) (P10828 whole entry, looked up): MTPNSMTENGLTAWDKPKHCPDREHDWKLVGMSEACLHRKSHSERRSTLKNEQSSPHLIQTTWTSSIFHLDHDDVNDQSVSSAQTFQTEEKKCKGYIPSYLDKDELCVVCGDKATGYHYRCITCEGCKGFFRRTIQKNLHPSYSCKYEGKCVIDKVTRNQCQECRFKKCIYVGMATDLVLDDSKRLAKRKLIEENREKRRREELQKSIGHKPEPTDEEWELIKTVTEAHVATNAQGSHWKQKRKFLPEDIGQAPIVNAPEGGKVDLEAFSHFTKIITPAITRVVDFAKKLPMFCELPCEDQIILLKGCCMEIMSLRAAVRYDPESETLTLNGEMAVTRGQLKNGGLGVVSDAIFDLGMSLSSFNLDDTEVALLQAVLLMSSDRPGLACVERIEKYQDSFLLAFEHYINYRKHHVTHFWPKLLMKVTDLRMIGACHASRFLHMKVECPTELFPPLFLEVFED
Chain of Vitamin D3 receptor (Homo sapiens) (P11473 whole entry, looked up): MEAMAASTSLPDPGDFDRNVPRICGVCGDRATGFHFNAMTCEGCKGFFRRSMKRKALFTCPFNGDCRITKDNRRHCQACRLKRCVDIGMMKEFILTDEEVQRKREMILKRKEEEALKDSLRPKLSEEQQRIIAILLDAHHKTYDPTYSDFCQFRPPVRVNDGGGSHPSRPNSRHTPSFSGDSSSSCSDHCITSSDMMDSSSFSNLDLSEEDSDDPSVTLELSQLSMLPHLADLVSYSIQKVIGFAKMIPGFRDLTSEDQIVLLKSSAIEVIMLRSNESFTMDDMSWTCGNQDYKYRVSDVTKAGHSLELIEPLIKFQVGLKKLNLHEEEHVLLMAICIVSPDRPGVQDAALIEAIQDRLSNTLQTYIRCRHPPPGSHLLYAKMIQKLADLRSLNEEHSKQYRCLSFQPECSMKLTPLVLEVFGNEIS
Chain of Peroxisome proliferator-activated receptor alpha (Homo sapiens) (Q07869 whole entry, looked up, the tested form may be a part): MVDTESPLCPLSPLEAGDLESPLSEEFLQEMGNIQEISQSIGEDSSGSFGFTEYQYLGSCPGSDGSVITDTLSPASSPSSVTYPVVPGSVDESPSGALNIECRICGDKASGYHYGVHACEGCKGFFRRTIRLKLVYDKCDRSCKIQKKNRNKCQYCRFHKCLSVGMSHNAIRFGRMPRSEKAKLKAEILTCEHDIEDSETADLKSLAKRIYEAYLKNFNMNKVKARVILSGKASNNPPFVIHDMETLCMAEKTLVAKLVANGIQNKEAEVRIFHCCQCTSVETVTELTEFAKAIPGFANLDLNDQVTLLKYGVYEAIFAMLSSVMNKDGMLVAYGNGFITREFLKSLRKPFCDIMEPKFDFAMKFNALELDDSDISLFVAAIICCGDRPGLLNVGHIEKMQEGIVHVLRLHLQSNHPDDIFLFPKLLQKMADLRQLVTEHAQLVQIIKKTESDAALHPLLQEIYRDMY
Chain of Retinoic acid receptor RXR-alpha (Homo sapiens) (P19793 whole entry, looked up): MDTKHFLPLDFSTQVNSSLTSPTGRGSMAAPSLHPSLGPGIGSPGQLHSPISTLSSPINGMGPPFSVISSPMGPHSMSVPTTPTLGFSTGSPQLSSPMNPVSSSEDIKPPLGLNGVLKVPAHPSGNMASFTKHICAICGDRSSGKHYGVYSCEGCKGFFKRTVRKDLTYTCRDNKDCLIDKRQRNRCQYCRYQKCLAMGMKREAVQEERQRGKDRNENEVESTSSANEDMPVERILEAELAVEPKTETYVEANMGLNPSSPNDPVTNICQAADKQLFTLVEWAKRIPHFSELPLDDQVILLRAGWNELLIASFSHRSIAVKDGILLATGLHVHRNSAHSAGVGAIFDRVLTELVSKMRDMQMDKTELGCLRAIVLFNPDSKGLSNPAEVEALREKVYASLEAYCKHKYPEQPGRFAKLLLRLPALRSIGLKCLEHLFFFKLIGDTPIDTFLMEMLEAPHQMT
Chain of Glutathione peroxidase 1 (Homo sapiens) (P07203 whole entry, looked up): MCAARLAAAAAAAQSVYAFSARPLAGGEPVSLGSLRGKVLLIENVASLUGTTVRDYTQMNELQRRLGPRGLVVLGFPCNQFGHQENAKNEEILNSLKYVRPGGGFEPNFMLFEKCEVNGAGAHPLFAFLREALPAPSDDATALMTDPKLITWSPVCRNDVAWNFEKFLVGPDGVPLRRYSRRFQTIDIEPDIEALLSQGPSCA
Chain of Nuclear receptor ROR-gamma (Homo sapiens) (P51449 whole entry, looked up): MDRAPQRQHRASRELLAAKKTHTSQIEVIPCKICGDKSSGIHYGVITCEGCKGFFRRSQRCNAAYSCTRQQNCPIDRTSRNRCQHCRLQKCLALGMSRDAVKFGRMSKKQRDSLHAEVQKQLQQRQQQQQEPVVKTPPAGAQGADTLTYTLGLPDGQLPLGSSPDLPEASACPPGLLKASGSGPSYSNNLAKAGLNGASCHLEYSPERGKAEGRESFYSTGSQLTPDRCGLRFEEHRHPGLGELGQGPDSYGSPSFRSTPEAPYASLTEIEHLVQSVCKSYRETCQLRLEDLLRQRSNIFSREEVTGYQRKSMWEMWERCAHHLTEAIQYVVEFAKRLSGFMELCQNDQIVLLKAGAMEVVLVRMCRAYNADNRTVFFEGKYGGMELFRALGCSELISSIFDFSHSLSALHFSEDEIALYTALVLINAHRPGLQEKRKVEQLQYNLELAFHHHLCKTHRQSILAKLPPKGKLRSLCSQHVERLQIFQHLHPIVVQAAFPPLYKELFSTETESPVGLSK
Chain of Voltage-gated inwardly rectifying potassium channel KCNH2 (Homo sapiens) (Q12809 whole entry, looked up): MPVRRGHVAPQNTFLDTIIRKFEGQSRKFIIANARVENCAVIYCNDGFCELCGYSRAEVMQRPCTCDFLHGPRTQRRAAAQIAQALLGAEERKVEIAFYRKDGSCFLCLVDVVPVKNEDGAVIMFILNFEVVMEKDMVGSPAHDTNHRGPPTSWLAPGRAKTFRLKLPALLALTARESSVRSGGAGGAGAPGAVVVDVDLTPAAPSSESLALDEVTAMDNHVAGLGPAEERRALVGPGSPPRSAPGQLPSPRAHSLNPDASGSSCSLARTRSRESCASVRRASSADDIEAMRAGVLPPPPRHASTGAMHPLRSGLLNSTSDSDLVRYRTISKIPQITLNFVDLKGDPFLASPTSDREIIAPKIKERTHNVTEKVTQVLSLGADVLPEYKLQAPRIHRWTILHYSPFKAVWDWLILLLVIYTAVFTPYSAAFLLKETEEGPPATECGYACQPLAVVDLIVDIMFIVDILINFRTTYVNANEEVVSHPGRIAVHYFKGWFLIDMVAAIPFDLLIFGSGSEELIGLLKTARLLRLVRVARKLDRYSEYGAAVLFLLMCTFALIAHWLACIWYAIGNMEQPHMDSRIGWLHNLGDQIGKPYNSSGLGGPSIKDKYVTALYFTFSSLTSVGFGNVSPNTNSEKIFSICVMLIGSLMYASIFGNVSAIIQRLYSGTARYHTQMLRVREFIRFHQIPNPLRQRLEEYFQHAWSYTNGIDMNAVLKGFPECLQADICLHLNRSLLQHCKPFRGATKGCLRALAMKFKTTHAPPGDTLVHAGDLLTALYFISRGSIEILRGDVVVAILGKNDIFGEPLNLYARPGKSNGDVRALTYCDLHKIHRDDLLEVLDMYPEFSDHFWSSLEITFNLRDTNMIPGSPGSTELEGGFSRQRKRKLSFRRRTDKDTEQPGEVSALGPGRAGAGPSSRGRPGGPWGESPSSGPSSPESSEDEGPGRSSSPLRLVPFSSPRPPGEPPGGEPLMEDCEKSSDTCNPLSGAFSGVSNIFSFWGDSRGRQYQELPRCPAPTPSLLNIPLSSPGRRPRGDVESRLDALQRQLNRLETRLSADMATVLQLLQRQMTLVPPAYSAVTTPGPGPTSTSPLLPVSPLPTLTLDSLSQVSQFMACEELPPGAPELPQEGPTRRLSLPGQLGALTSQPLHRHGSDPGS

As for `CO[C@H]1/C=C/O[C@@]2(C)Oc3c(C)c(O)c4c(O)c(c(/C=N/N5CCN(C)CC5)c(O)c4c3C2=O)NC(=O)/C(C)=C\C=C\[C@H](C)[C@H](O)[C@@H](C)[C@@H](O)[C@@H](C)[C@H](OC(C)=O)[C@@H]1C`, the result in assay [1], in [2], in [3], in [7], in [13] and in assay [14] was inactive. Further, the compound was classed as inactive in assay [15] and in assay [18]. The max response is 12.2% and 0.217% in [4]; -24.8% (inactive) and 0.888% (inactive) in assay [5]; -9.67% (inactive) and -6.67% (inactive) in assay [12]; -3.19% (inactive) and -26% (inactive) in [16]; -14.9% (inactive) and -19.1% (inactive) in assay [17]. For the same compound, the activity change % (negative = inhibition) in assay [6] was 4.86% (inactive) and -12.3% (inactive). In addition, the Potency in assay [8] was 54.5 µM (active); in assay [19] it was 16.6 µM (active). Further, the activation was -10.4% (inactive) and -9.54% (inactive) in [9]; -0.981% (inactive) and -2.03% (inactive) in assay [10]; 0.185% (inactive) and -0.0706% (inactive) in assay [11]. In addition, the Potency result in assay [20] is “inactive”.

(Values after PubChem BioAssay (NCATS).)
